Compound activity as filed in PubChem BioAssay.
Autophagy HCS = alters autophagy in cells; actives 0.98% (n = 190,000); calls only at 10 µM (by protocol); MEF GFP-LC3 puncta imaging; test concentration mostly 10 µM; AID 463193;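 active = percentage of spot-positive cells more than 3 SD above its plate mean, without a fluorescence outlier flag or 80% toxicity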
Lmaj promast = Leishmania major promastigote growth inhibition; Leishmania major promastigotes, resazurin fluorescence viability; inhibition, % at 10 µM; actives 9% (n = 200,000); AID 1063; in the data active = inhibition above about 50%;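 also: promastigotes grown with compound for 44 hours at 28 °C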
HCT116 PTEN-null = suppresses growth of cells with PTEN deletion; HCT116 PTEN-null viability, CellTiter-Glo, 60 h; stronger effect = lower value; viability, % at 10 µM; actives 1.2% (n = 140,000);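 active = viability at or below a set limit, 4 SD under the median of all tested compounds, cut at about 3.7% in these data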;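 also: PTEN knockout HCT116 line with beta catenin targeted HCT116 as companion control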
INS promoter inh = TRM-6 insulin promoter activity inhibition; inhibition, % at 2 µM; TRM-6 cells (human fetal islet line), insulin promoter-eGFP reporter, imaging; reporter expression induced with tamoxifen; actives 0.9% (n = 130,000); AID 1273;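 active = inhibition above the mean plus 3 SD, with well images judged a real hit on visual review, cut at about 60% in these data, passing the limit was not always enough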
bCat KO growth = beta-catenin-lacking colon tumor cell growth suppression. HCT116 beta-catenin knockout viability, CellTiter-Glo, 60 h; stronger effect = lower value. viability, % at 10 µM. actives 1.5% (n = 140,000). AID 818;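 active = viability at or under a set limit, the compound median less 4 SD, cut at about 6% in these data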
Ins promoter up = MIN6 insulin promoter up-regulation; z-score at 5 µM; actives 0.3% (n = 190,000); MIN6 insulin promoter-GFP reporter, high-content imaging; stronger effect = higher value;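 active = z-score above 3 at 5 µM with at least 500 cells counted in the well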
Large screens that a line does not name were inactive. Only some compounds are listed: those with a hit (about 9.6% of all), similar ones and a draw of the others.

CCN(CC)S(=O)(=O)c1ccc(Cl)c(C(=O)N2CCc3ccccc32)c1	none (no result: Ins promoter up)
COc1ccc(/C=N/NC(=O)CNc2c(Br)cc(C)cc2Br)c(C(=O)O)c1OC	none (no result: HCT116 PTEN-null, INS promoter inh, bCat KO growth)
COc1ccccc1N(CN1CCCC1=O)C(=O)c1c(F)cccc1F	none (no result: INS promoter inh)
CCOC(=O)CCCNC(=O)CCNC(=O)c1ccc(OCC)cc1	none
C=CCc1cc(Cl)ccc1OCCN(C)C	Lmaj promast 96
CC[C@@H]1CC=C[C@H]2[C@H]1C(=O)N(Cc1ccccc1)[C@H]2c1ccoc1	none (no result: Autophagy HCS, Lmaj promast, HCT116 PTEN-null, INS promoter inh, bCat KO growth)
COc1ccc(CCNC(=O)COc2ccc(N(C)S(=O)(=O)c3ccc(Cl)cc3)cc2)cc1	Lmaj promast 97 (no result: HCT116 PTEN-null, INS promoter inh, bCat KO growth)
CC(=O)Nc1cccc(C(=O)Oc2cccc(C)c2)c1O	none
Cc1cccc(OCCCC(=O)Nc2nc3ccccc3[nH]2)c1	Autophagy HCS active (no result: HCT116 PTEN-null, bCat KO growth)
COc1ccc(C2C(C#N)=C(N)Oc3c2sc2nc(C)cc(C)c32)cc1 (centres undefined)	Lmaj promast 100.5, HCT116 PTEN-null 0.6, bCat KO growth 0.9 (no result: Ins promoter up)
COc1ccc(N=C2SC(C(=O)Nc3ccc(OC)cc3)CC(=O)N2CCN2CCOCC2)cc1 (centres undefined)	Lmaj promast 58
Cc1ccc(C(=O)Nc2cccc(-c3nc4ncccc4o3)c2)cc1	none (no result: Autophagy HCS, Lmaj promast, HCT116 PTEN-null, INS promoter inh, bCat KO growth)
C/C(=N/NC(=O)c1ccc(Br)o1)c1cccc(NC(=O)c2ccc(C)o2)c1	Lmaj promast 92
Cc1noc(C)c1COc1cccc(C(=O)Nc2ccc3c(c2)OCO3)c1	none (no result: HCT116 PTEN-null, bCat KO growth)
CCS(=O)(=O)N1CCN(S(=O)(=O)c2ccc(F)cc2)CC1	none (no result: INS promoter inh, Ins promoter up)
O=C(c1cccc(N2C(=O)c3ccccc3C2=O)c1)N1CCCCCC1	none (no result: HCT116 PTEN-null, bCat KO growth)
Cc1ccc2[nH]c3c(N4CCCCCC4)ncnc3c2c1	Lmaj promast 60.0, bCat KO growth 5.1
CC(C)OC(=O)/C(=C\c1ccccc1)NC(=O)c1ccccc1	none (no result: HCT116 PTEN-null, INS promoter inh, bCat KO growth)
O=C(CCl)N(c1ccccc1)c1c[nH]c2ccccc12	Autophagy HCS inconclusive, Lmaj promast 97.3, HCT116 PTEN-null 1.3, bCat KO growth 1.9
O=C(CN1CCCCC1)NC(=O)NC1CCCC1	none (no result: HCT116 PTEN-null, bCat KO growth)
Cc1oc(C(C)(C)C)cc1C(=O)Nc1ccc(C(=O)O)cc1	none
COc1ccc(C(=O)NCc2ccc(S(N)(=O)=O)cc2)cc1[N+](=O)[O-]	none (no result: HCT116 PTEN-null, INS promoter inh, bCat KO growth)
O/N=C/c1cc(Br)ccc1OCc1ccc(F)cc1	Lmaj promast 99.6 (no result: HCT116 PTEN-null, bCat KO growth, Ins promoter up)
COc1ccc(/C=C2/SC(=O)N(CCNC(=O)C3CCCN3C(=O)c3cccs3)C2=O)cc1 (centres undefined)	Lmaj promast 76
CSCc1cc(N2CCCC2)nc(-c2ccccc2)n1	Lmaj promast 68 (no result: HCT116 PTEN-null, bCat KO growth)
Cc1[nH]c2ccccc2c1C(=O)CN1C(=O)C(=O)N(C2CCCC2)C1=O	none (no result: HCT116 PTEN-null, INS promoter inh, bCat KO growth, Ins promoter up)
CC1=CC(=C(C#N)C#N)c2ccccc2N1C	Lmaj promast 99 (no result: HCT116 PTEN-null, INS promoter inh, bCat KO growth)
O=C(NCC(c1cccnc1)N1CCN(c2ccc(F)cc2)CC1)c1ccco1 (centres undefined)	Lmaj promast 72 (no result: HCT116 PTEN-null, INS promoter inh, bCat KO growth)
O=C(C1CCN(Cc2cc(Cl)ccc2O)CC1)N1CCN(Cc2ccccc2)CC1	Lmaj promast 100 (no result: INS promoter inh)
COc1ccc(-c2oc(NC(=O)CSc3ncn[nH]3)c(C#N)c2-c2ccc(OC)cc2)cc1	none
CC(C)(C)Nc1scc(-c2ccccc2)[n+]1-c1ccccc1	none (no result: HCT116 PTEN-null, bCat KO growth)
Cc1ccc(CSc2nc3ccccc3c(=O)n2Cc2ccco2)cc1	Lmaj promast 62 (no result: Ins promoter up)
O=C(Nc1ccccc1)Nc1ccc(S(=O)(=O)N2CCCCC2)cc1	Lmaj promast 82.5
COc1ccc(NC(=S)Nc2ccc3snnc3c2)cc1	Lmaj promast 54 (no result: HCT116 PTEN-null, INS promoter inh, bCat KO growth)
CCC(=O)n1nc(-c2ccccc2)nc1NCc1ccccc1	INS promoter inh 86.0
Cc1ccc(NC(=O)CCn2cccc2)cc1Cl	Ins promoter up 3.2
NNc1nc2c(Cl)c(Cl)ccc2s1	Lmaj promast 99
CC1CCN(S(=O)(=O)c2cccc(C(N)=O)c2)CC1	none
COc1cc(/C=N/Nc2nc3ccccc3[nH]2)ccc1O	Lmaj promast 80
COc1ccc(C(=O)N/C(=C\c2cn(S(=O)(=O)N(C)C)c3ccccc23)C(=O)NC(C)C)cc1	none (no result: HCT116 PTEN-null, INS promoter inh, bCat KO growth)
